Results published in PubChem BioAssay (NCATS).
Values joined by “and” are separate entries in the source; they are usually repeats but may differ in a detail not shown here. Equal values may be shown once. Records with an inconclusive call do not appear. Active and inactive are the calls of the source. Calls follow the shape of the full dose curve.

Assay: Primary qHTS to identify inhibitors of SARS-CoV-2 cell entry (AID 1645846); also: nearly all actives have a fitted effect of over 45% in size
Details: SARS-CoV-2 pseudovirus cell entry assay, luminescence; activity change, negative = inhibition: at 57.1 µM (top of the series) unless noted; series mostly up to 57.1 µM
Excerpt: Assay Provider: Wei Zheng, Ph.D.
National Center for Advancing Translational Sciences, National Institute of Health, Rockville, MD.
SARS-CoV-2 spike protein, within the viral envelope, mediates viral attachment and infection of host cells. The SARS-CoV-2 spike protein specifically binds to the host receptor ACE2 (Angiotensin-converting enzyme 2). This interaction promotes endocytosis of the viral particle, additional events lead to viral-host cell membrane fusion and release of the viral contents, allowing viral replication.
While SARS-CoV-2 requires BSL-3 facilities for live virus work, pseudotyped partices (PP) that incorporate SARS-CoV-2 spike proteins without replication elements could facilitate studies on viral entry mechanisms in a BSL-2 setting. This PP cell entry assay could also enable screening of small molecule compound libraries in BSL-2 setting to identify inhibitors of SARS-CoV-2 cell entry.
PROTOCOL TABLE (format as described by Inglese J, Shamu CE and Guy RK. 2007)
SEQUENCE No. (e.g., 1, 2, 3, etc.); […] (e.g., Cells, Incubation, Reagent, etc.); VALUE and DESCRIPTION.
1. Cells. Seed 1500 HEK293-ACE2 cells (Expi293F with stable expression of human ACE2) in 2 uL/well media (DMEM, 10% FBS, 1x L-glutamine, 1x Pen/Strep, 1 ug/ml puromycin) in white 1536-well assay plates (Greiner #782073).
2. Incubation. Incubate at 37C with 5% CO2 overnight (~16 h).
3. Compounds. Dispense 23 nL/well compounds in DMSO via pin transfer.
4. Incubation. Incubate for 1 hr at 37C 5% CO2.
5. Reagent. Dispense 2 uL/well of SARS-CoV-2-S pseudotyped particles. [a] PPs are produced with murine leukemia virus pseudotyping. [b] SARS-CoV-2-S is Wuhan-Hu-1 sequence (BEI #NR-52420) with C-terminal 19 amino acid truncation.
6. Centrifuge. […]
7. Incubation. Incubate at for 48 hr at 37C 5% CO2
8. Centrifuge. Remove supernatant with gentle centrifugation using a Blue Washer (BlueCat Bio).
9. Reagent. Dispense 4 uL/well of Bright-Glo Luciferase detection reagent (Promega #E2620).
10. Incubation. Incubate for 5 min at room temperature.
11. Detection. Read luminescence signal (Viewlux plate reader, PerkinElmer). Data was normalized with wells containing SARS-CoV-2-S PP as 100%, and wells containing bald PP (no fusion protein) as 0%.
Potency is read from the fitted curve at half-maximal effect.

| Structure (SMILES) | activity change, negative = inhibition | Potency |
| --- | --- | --- |
| Cn1sc(Cl)cc1=O | -5.28% |  |
| O=S(=O)(O)c1cc(O)ccc1O | -12.6% |  |
| CCCCC[C@@H](O)C1C(=O)OC(C)[C@H](O)/C=C/C=C/C=C/C=C/C=C(\C)C(O)C(O)C(O)C[C@H](O)C[C@H](O)C[C@H](O)C[C@H](O)C[C@@H]1O (stereo not given in full) | -29.9% |  |
| O=C(NCNC(=O)NC1C(=O)NC(=O)N1CO)NC1C(=O)NC(=O)N1CO (stereo not given) |  | inactive |
| O=c1[nH]cc(N(CCCl)CCCl)c(=O)[nH]1 | -21% [at 114 µM] |  |
| C[N+]1(C)CCCCC1COC(=O)C(O)(c1ccccc1)c1ccccc1 (stereo not given) | -8.43% |  |
| O=C(OCCN1CCCCC1)C(O)(c1ccccc1)c1ccccc1 | -28.8% |  |
| CCOc1ccccc1-n1c(C(C)N2CCN(C(=O)COc3ccc(Cl)cc3)CC2)nc2ccccc2c1=O (stereo not given) |  | 10 µM (active) |
| CN1[C@H]2CC[C@@H]1[C@@H](C(=O)O)[C@@H](OC(=O)c1ccccc1)C2 | -21.7% [at 114 µM] |  |
| O=[N+]([O-])C(Br)(CO)CO |  | inactive |
| CC1=C2C[C@H]3[C@@H](CC=C4C[C@@H](O)CC[C@@]43C)[C@@H]2CC[C@]12O[C@@H]1C[C@H](C)CN[C@H]1[C@H]2C |  | 17.8 µM (active) |
| CC[N+](C)(CC)CCOC(=O)C(O)(c1ccccc1)c1ccccc1 | -7.01% |  |
| CC(C)CCON=O |  | inactive |
| CC[C@H](C)[C@H]1O[C@]2(C=C[C@@H]1C)C[C@@H]1C[C@@H](C/C=C(\C)[C@@H](O[C@H]3C[C@H](OC)[C@@H](O[C@H]4C[C@H](OC)[C@@H](O)[C@H](C)O4)[C@H](C)O3)[C@@H](C)/C=C/C=C3\CO[C@@H]4[C@H](O)C(C)=C[C@@H](C(=O)O1)[C@]34O)O2 |  | 10 µM (active) |
| Oc1ccc2c3c1O[C@H]1[C@@H](O)CC[C@@]4(O)[C@@H](C2)N(CC2CCC2)CC[C@]314 | 1.55% |  |
| CC(C)CCC(=O)O[C@H]1CC[C@H]2[C@@H]3CCC4=CC(=O)CC[C@]4(C)[C@H]3CC[C@]12C | -25.5% |  |
| CCC1C(C)=NN=C(c2ccc(OC)c(OC)c2)c2cc(OC)c(OC)cc21 (stereo not given) |  | inactive |
| C[C@]12CC[C@H](OS(=O)(=O)O)CC1=CC[C@@H]1[C@@H]2CC[C@]2(C)C(=O)CC[C@@H]12 | -5.13% |  |
| C[C@]12CC[C@H]3[C@@H](CCC4=C(O)C(=O)CC[C@@H]43)[C@@H]1CC[C@@H]2OC(=O)CCC1CCCC1 | -9.8% |  |
| CCC1(C)CC(=O)NC(=O)C1 | -21.5% [at 114 µM] |  |

| Structure (SMILES) | activity change, negative = inhibition | Potency |
| --- | --- | --- |
| ClC1C(Cl)C(Cl)C(Cl)C(Cl)C1Cl (stereo not given) |  | inactive |
| Cc1ccccc1-n1c(CF)nc2ccc(N)cc2c1=O | -3.31% |  |
| O=C1OC2(c3cc(Br)c(O)cc3Oc3c2cc(Br)c(O)[c]3[Hg])c2ccccc21 (stereo not given) |  | 10 µM (active) |
| NCC(O)c1cccc(O)c1 (stereo not given) | -19.3% |  |
| CCCCCCC(=O)O[C@H]1CC[C@H]2[C@@H]3CC[C@H]4CC(=O)C=C(C)[C@]4(C)[C@H]3CC[C@]12C | -7.93% |  |
| CC1CCC(C(C)C)C(OC(=O)c2ccccc2N)C1 (stereo not given) | -3.33% |  |
| O=[N+]([O-])c1ccccc1 | -19.1% |  |
| C/C(=C\c1csc(C)n1)[C@@H]1C[C@@H]2O[C@]2(C)CCC[C@H](C)[C@H](O)[C@@H](C)C(=O)C(C)(C)[C@@H](O)CC(=O)O1 | -75.8% and -81.1% |  |
| O=C(O)C(Cl)(Cl)Cl | -27.9% |  |
| CCNCC(O)c1cccc(O)c1 (stereo not given) | -13.6% |  |
| CCCCCCCCCC(=O)O[C@H]1CC[C@H]2[C@@H]3CCC4=CC(=O)CC[C@]4(C)[C@H]3CC[C@]12C | -15.3% |  |
| O=C/C=C/c1ccccc1 | -22.2% |  |
| CCCCNCC(O)c1ccc(O)cc1 (stereo not given) |  | inactive |
| CC(=O)O[C@H]1CC[C@H]2[C@@H]3CCC4=CC(=O)CCC4=C3C=C[C@]12C | -33.2% |  |
| COc1cc2c(cc1OC)[C@@]13CCN4CC5=CCO[C@H]6CC(=O)N2[C@H]1[C@H]6[C@H]5C[C@H]43 | -18.2% |  |
| C/C(O)=C(\C#N)C(=O)Nc1cc(Br)ccc1Br | -10.6% |  |
| c1ccc2sc(SNC3CCCCC3)nc2c1 | 2.84% [at 114 µM] |  |
| C[C@@H]([C@H](O)c1ccccc1)N(C)C | -34.9% |  |
| O=P(O)(O)C(Cl)(Cl)P(=O)(O)O | -6.21% [at 5.25 µM] |  |
| CCOC(=O)c1ccccc1C(=O)OCC |  | inactive |
